Screening data deposited in PubChem BioAssay by National Center for Advancing Translational Sciences (NCATS).
Sfp inh = blocks B. subtilis Sfp PPTase activity; Q9F4F7; Biochemical Sfp PPTase activity, qHTS; Potency, µM, without a hit: largest response in the series, negative = inhibition, usual class: inhibitors; hit rate 3.5% among 310,000;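 also: the enzyme is Sfp with the accession as filed and its product quenches rhodamine fluorescence; potency is read from the fitted curve at half-maximal effect; 0% = enzyme reaction without inhibitor and -100% = no enzyme wells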
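Sfp 15 nM + cpd, 15 min RT; start w/ rhodamine-CoA 5 uM, BHQ-2-YbbR 12.5 uM (final); 50 mM Hepes pH 7.6, 10 mM MgCl2, 0.01% NP-40, 0.01% BSA; read 525/598 nm at 0 and 30 min.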
Tau fluor counter = counter-screen for tau fibril formation inhibitors; Potency, µM (highest dose often 57.7 µM), for the others: at the top dose activity change, negative = decrease; AID 1463; tau K18 P301L Alexa594 fluorescence, heparin fibrillization; hit rate 0.93% among 280,000; also: potency is read from the fitted curve at half-maximal effect; nearly all actives have a fitted effect of over 55% in size
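Human K18 P301L tau (15 uM unlabeled plus 0.24 uM Alexa 594-labeled, final) in 100 mM sodium acetate pH 7 was mixed with compound and 20 uM heparin and incubated 6 hr at 37 C.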
Tau fibril FP = blocks human tau fibril formation measured by polarization. K18 P301L tau heparin fibrillization, Alexa594 FP, 6 h. P10636. hit rate 0.39% among 280,000. Potency, µM (series often up to 57.7 µM), for inactives: top-dose activity, negative = inhibition, usual class: inhibitors; also: potency is read from the fitted curve at half-maximal effect; nearly all actives have a fitted effect of over 55% in size
Target sequence (P10636 561-689 P618L limits assumed): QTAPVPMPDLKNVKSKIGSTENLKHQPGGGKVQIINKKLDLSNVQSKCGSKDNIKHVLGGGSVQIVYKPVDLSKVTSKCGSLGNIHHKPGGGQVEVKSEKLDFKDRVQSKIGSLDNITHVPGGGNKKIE
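Steps: dispense K18 P301L tau (15 uM plus 0.24 uM Alexa 594 tracer, final) in pH 7 sodium acetate; add compound; add heparin (20 uM final); incubate 6 hr, 37 C; add ThT (30 uM final); after 1 hr ambient, read FP.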
Tau fibril ThT = inhibitors of human tau fibril formation, thioflavin T binding. Potency, µM (series often up to 57.4 µM), without a hit: top-dose activity, negative = inhibition, usual class: inhibitors. P10636. recombinant tau K18 P301L, heparin-induced fibrillization, ThT fluorescence. AID 1460. hit rate 2.1% among 270,000; also: potency is read from the fitted curve at half-maximal effect; nearly all actives have a fitted effect of over 55% in size
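Fibril formation assay: tau K18 P301L at 15 uM with trace Alexa 594 label, heparin inducer 20 uM, pH 7 sodium acetate buffer, 37 C for 6 hr; endpoint ThT signal.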
KDM4E inh = JMJD2E (human) inhibition; B2RXH2; JMJD2E catalytic domain, FDH-coupled NADH fluorescence (FDH is formaldehyde dehydrogenase); Potency, µM (series often up to 57.1 µM), for inactives: at the highest dose activity change, negative = inhibition, actives largely listed as inhibitors; hit rate 1.6% among 230,000; AID 2147; active = well fitted inhibition curve with a large enough effect, not every such curve was filed as active; inconclusive = small, poorly fitted or top-dose-only effect, or another doubt; inactive = no such curve, though single readings can be large or run the other way;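 also: potency is read from the fitted curve at half-maximal effect; 0% = wells with enzyme and -100% = buffer wells without enzyme; nearly all actives have a fitted effect of over 50% in size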
Target sequence (B2RXH2 1-337 limits assumed): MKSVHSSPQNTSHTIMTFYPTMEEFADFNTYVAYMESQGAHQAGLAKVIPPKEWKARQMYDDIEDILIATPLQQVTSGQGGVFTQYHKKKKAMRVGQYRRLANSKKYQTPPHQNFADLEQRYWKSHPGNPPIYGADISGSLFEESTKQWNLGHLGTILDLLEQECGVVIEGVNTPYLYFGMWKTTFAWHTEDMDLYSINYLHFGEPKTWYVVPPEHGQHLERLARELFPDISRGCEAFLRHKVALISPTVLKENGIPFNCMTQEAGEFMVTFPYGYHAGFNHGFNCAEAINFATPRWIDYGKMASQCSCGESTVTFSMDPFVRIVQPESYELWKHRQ
FBPA coupling cs = inhibits coupling enzyme system, counter-screen for aldolase hits; coupling enzyme system counterscreen, AmpLite Red fluorescence; activity change, negative = inhibition, % at 58.2 µM, hits read low; hit rate 0.67% among 290,000; AID 2472; in the data active = activity change below about -30%
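Coupling enzymes only (glyceraldehyde-3-phosphate) + compound, at 57.5 uM final, 10 min RT; add substrate/coupling/AmpLite Red mix, 20 min RT; fluorescence ex 525/em 598 nm. Actives flag coupling-system interference.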
Numbers without * were called inactive; ? = inconclusive; . = no result given; [ ] = remark or other dose. The list is not random: actives were taken first. Their share in the collection is about 5.3%. Unless noted, calls follow the shape of the dose curve; as a rule, active = well fitted curve in the direction sought with a large enough effect; inconclusive = small, poorly fitted or top-dose-only effect, or another doubt; inactive = no such curve, though single readings can be large; an effect the other way counts as inactive or inconclusive. Unless noted, % is scaled to controls: 0 for no effect and ±100 for the full control effect.

SMILES	Sfp inh	Tau fluor counter	Tau fibril FP	Tau fibril ThT	KDM4E inh	FBPA coupling cs
CCCN1CCCc2cc(CN)ccc21	?	?	-17%	25µM*	?	-52*
C=CCNC(=O)c1ccc2c(=O)n(CCCN3CCCC3=O)c(=S)[nH]c2c1	79µM*	-1%	2%	0%	2%	-3
CCCC(=O)N(C1CC(C)C(C#N)(C#N)C1(C#N)C#N)N(C)C (centres undefined)	1.8µM*	-1%	?	?	4%	0
Cc1cc(C)cc(C(=O)Nc2ccc(N3CCCC3)cc2)c1	50µM*	-1%	2%	1%	-3%	1
CC(=O)N1CCN(c2ccc(Nc3nc(C)nc4c3oc3ccccc34)cc2)CC1	6%	?	2%	8.9µM*	?	-9
CC(C)n1c(=S)[nH]c2ccccc21	79µM*	-5%	-3%	-7%	-4%	-21
CC1=C/C(=C(\c2ccc(O)c(C)c2)c2ccccc2S(=O)(=O)O)C=CC1=O	18%	.	.	.	.	6
Fc1ccc(N=Cc2ccc[nH]2)cc1	4%	.	.	.	.	1
COc1ccc(C2=NN(S(C)(=O)=O)C(c3cn(-c4ccccc4)nc3-c3cccs3)C2)cc1 (centres undefined)	.	?	20µM*	8%	.	.
Cc1ccc(OCC(=O)N/N=C/C=C/c2ccco2)cc1C	45µM*	-23%	-2%	?	-17%	-4
COc1cccc2nc3cc(C)c(C)cc3nc12	?	-27%	?	22µM*	-4%	-39*
N[C@@H](Cc1c[nH]c2ccc(O)cc12)C(=O)O	-26%	?	?	28µM*	?	.
COc1ccc(-c2cc(-c3c(O)c(OC)c4occc4c3OC)[nH]n2)cc1	?	13µM*[quencher]	14%	11µM*	?	-4
O=C1C=C(Nc2cccc3cccnc23)c2ccccc2C1=O	-25%	.	.	.	.	-65*
CCn1c(SCC(=O)N2CCCC2)nnc1-c1ccc(N)cc1	-10%	5%	9%	7%	-5%	6
COc1ccc(-c2cc(C(=O)Oc3cccc(C)c3C)c3ccccc3n2)cc1	.	-13%	-18%	-9%	.	.
COc1cc(OC)c(OC)cc1/C=N/NC(=O)c1ccc2nc[nH]c2c1	8%	-11%	15%	?	?	0
CCOc1cc(Br)cc(C2NC(=O)c3c(sc4c3CCN(C)C4)N2)c1O (centres undefined)	.	-20%	-12%	16µM*	.	.
COc1ccc(CNc2ccnc(-c3c(C)noc3C)n2)c(OC)c1	?	.	.	.	.	-1
N#Cc1cc(-c2ccccc2)oc1/N=C/c1ccccc1O	-7%	?	-3%	?	-10%	2
Cc1cc(Nc2ccccc2)n(-c2nc3ccccc3[nH]2)n1	9%	25µM*[quencher]	-14%	?	-3%	-9
N#C/C(=C/c1ccc(N2CCCCC2)cc1)c1cccc(F)c1	-8%	?	12%	?	0%	1
Fc1ccc(Nc2c3c(nc4nncn24)CCC3)cc1	.	2%	-3%	1%	.	.
COc1ccc(-c2n[nH]c(C)c2-c2cnn(-c3ccccc3)c2)c(O)c1C	18%	13µM*[quencher]	?	?	?	0
Clc1ccc(Sc2cc(Cl)c(Cl)cc2Cl)cc1	-15%	.	.	.	.	0
COc1ccc(-c2nc3cnc(OC)nc3n(-c3ccccc3)c2=O)cc1	-1%	.	.	.	.	4
COC(=O)[C@@H]1C[C@@]2(O)[C@@H](O)[C@@H](O)[C@@H](O)C[C@H]2N1Cc1ccc(-c2ccccc2)cc1	5%	-5%	?	5%	-30%	-1
